In ChEMBL document CHEMBL1201862, “PubChem BioAssay data set” (2004):
Out of some 310,000 compounds screened, about 17,000 (5.5%) were called active. Not shown: some 11% with an inconclusive outcome. The rule behind the calls is not given here. Many of the other results were omitted from the sample, so actives are more common in it than they were.

These compounds were tested against T1, Nuclear receptor ROR-gamma (Mus musculus) (UniProt P51450) (assay: qHTS for inhibitors of ROR gamma transcriptional activity.).
T1 sequence (whole entry): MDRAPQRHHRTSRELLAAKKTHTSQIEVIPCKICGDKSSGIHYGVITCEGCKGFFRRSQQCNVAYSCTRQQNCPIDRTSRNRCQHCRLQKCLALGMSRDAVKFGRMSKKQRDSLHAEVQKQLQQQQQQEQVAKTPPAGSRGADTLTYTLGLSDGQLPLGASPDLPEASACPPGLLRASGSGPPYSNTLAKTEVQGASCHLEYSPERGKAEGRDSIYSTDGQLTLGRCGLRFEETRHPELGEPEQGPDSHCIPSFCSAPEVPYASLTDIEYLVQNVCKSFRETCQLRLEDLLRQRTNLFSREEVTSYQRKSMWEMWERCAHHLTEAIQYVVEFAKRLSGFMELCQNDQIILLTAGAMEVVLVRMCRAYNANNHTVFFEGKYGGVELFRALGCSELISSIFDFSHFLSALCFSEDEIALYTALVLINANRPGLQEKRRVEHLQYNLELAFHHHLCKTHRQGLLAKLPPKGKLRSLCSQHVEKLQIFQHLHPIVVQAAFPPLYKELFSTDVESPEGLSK
Type: functional

Row | SMILES | Potency
1 | Cl[Te]1(Cl)OCCO1 | 15.8 µM (active)
2 | COC[C@@H]([C@H](O)[C@H](O)C(=O)NCC[C@H](C)c1nc(/C=C/C[C@@H]2O[C@]3(C[C@@H](O)[C@@H]2C)O[C@H]([C@H](C[C@H](O)[C@H](C)[C@H](O)[C@H](C)/C=C(C)/C(C)=C/C=C/C(C)=C\C#N)OC)[C@H](OP(=O)(O)O)C3(C)C)co1)N(C)C | 0.0014 µM (active)
